Shown are actives, neighbours in structure and some others; about 2.2% of the full set was active somewhere.
EWS-Fli inh – EWS/Fli transcriptional activity inhibition; actives 0.67% (n = 350,000); inhibition, % at 12.6 µM; AID 651661; A673 NR0B1-luciferase reporter, viability-normalised;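 active means mean inhibition of at least 50% after viability correction, with every replicate also passing that limit; inconclusive means mean reaches 50% but only one of two replicates passes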;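 further: firefly luciferase signal divided by Alamar Blue viability fluorescence both relative to DMSO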
LGR2 inh – blocks bursicon-induced cAMP signaling via Drosophila LGR2; inhibition, % at 9.99 µM; AID 720647; actives 0.35% (n = 380,000); HEK293 LGR2, CRE-luciferase, bursicon-stimulated, 4 h;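 active means drop in luminescence signal, shown as inhibition above about 50% in the replicate tests, limit read from the data, passing the limit was not always enough; inconclusive means probably only some replicates passing the limit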;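 further: agonist challenge used bursicon conditioned medium at about half maximal strength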
MITF TRPM1 inh – MITF TRPM1 promoter inhibition in SK-MEL-5 cells. inhibition, % at 12.5 µM. actives 0.83% (n = 330,000). SK-MEL-5 TRPM1 promoter luciferase, 24 h. AID 488899;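 active means mean inhibition across replicates of 60% or more, whatever share of single replicates reaches that level; inconclusive means some that reach 60%, reason not given; inactive means mean inhibition across replicates below 60%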
PAX8 reporter – PAX8 transcriptional activity inhibition. RMG-I TPO-luciferase reporter, SteadyGlo, 24 h. inhibition, % at 12.6 µM. actives 1.2% (n = 360,000). AID 652154;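 active means mean replicate inhibition at least 60% with every replicate also reaching 60%; inconclusive means only one of the two criteria is met; inactive means mean below 60% and not all replicates reaching 60%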;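 further: luciferase light reporting Pax8 driven TPO promoter activity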
EBV LMP1 NFkB – Epstein-Barr LMP1 NF-kappaB reporter inhibition | LMP1-induced NF-kappaB luciferase reporter cells, luminescence | inhibition, % at 12.5 µM | actives 0.69% (n = 350,000); in the data active means inhibition above about 41%; inconclusive means no clear call, values can overlap the other calls
Shn3 inh set2 – reduces Shn3 3'UTR luciferase signal in osteoblasts; Clone20 osteoblast Shn3 3'UTR firefly luciferase, 24 h; inhibition, % at 12.5 µM; actives 0.52% (n = 360,000); AID 588674;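 active means mean inhibition of at least 75% with every replicate also reaching 75%; inconclusive means mean inhibition at least 75% but some replicate below; inactive means mean inhibition below 75%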
Of the large screens only hits and unclear results are named; the others gave an inactive call.

C[C@@H]1CN([C@@H](C)CO)C(=O)c2cc(NC(=O)NC3CCCCC3)ccc2O[C@H]1CN(C)Cc1ccc2c(c1)OCO2	none (no result: MITF TRPM1 inh, EBV LMP1 NFkB, Shn3 inh set2)
N#Cc1c(C#N)c(SSc2c(C#N)c(C#N)c(N)n2-c2ccccc2)n(-c2ccccc2)c1N	EWS-Fli inh 50.8, MITF TRPM1 inh 92.5, Shn3 inh set2 88.6
CCCSc1ccc([C@@H]2[C@H]3C(=O)N(C)C(=O)[C@H]3[C@]3(C(=O)OC)CCCN23)cc1OC	EBV LMP1 NFkB 85
N#Cc1c(N)n(-c2ccc(N)cc2)c2nc3ccccc3nc12	none (no result: LGR2 inh)
O=C(CN1CCCC1)N/N=C/c1c(O)ccc2ccccc12	Shn3 inh set2 91
Cc1cc(/C=C\c2ccc3cc(N(C)C)ccc3[n+]2C)c(C)n1-c1ccccc1	MITF TRPM1 inh 101, EBV LMP1 NFkB 52, Shn3 inh set2 95 (no result: EWS-Fli inh, LGR2 inh, PAX8 reporter)
C[C@@H]1CCCCO[C@@H](CN(C)Cc2ccccc2)[C@H](C)CN([C@@H](C)CO)C(=O)c2cc(NC(=O)Nc3ccc(C(F)(F)F)cc3)ccc2O1	PAX8 reporter 106 (no result: MITF TRPM1 inh, EBV LMP1 NFkB, Shn3 inh set2)
CCN(CC)CCNC(=O)c1ccc(NC(=O)c2cccc(S(=O)(=O)N3c4ccccc4CC3C)c2)cc1 (configuration not stated)	MITF TRPM1 inh 93
C[C@@H]1CN([C@@H](C)CO)C(=O)c2cccc(NC(=O)Nc3ccc4c(c3)OCO4)c2O[C@H]1CN(C)C	none (no result: MITF TRPM1 inh, EBV LMP1 NFkB, Shn3 inh set2)
Cc1cc(C(=O)CSc2nnc3ccccn23)c(C)n1-c1ccccc1	LGR2 inh 97.8, MITF TRPM1 inh 77.8, PAX8 reporter 81.0, EBV LMP1 NFkB 81.3 (no result: EWS-Fli inh)
Cc1csc(N/N=C/c2c(F)cccc2Cl)n1	none
Cc1ccc(S(=O)(=O)N(C)C[C@@H]2Oc3ccc(NC(=O)Cc4cn(C)c5ccccc45)cc3CC(=O)N([C@@H](C)CO)C[C@H]2C)cc1	none (no result: MITF TRPM1 inh, EBV LMP1 NFkB, Shn3 inh set2)
Cn1ncc2c(O/N=C(\N)c3ccc(C(F)(F)F)cc3)ncnc21	EWS-Fli inh 68.3, PAX8 reporter 91.5 (no result: LGR2 inh)
COc1ccc(CN(C)C[C@@H]2Oc3ccc(NS(=O)(=O)c4cn(C)cn4)cc3C(=O)N([C@H](C)CO)C[C@@H]2C)cc1	none (no result: MITF TRPM1 inh, EBV LMP1 NFkB, Shn3 inh set2)
COc1ccc(-c2cc(C(=O)OCC(=O)NC3CC3)c3ccccc3n2)cc1	none
O=C(NC1CCC1)[C@@H]1[C@@H](CO)[C@@H]2Cn3c(ccc(C4=CCCC4)c3=O)[C@@H]2N1C(=O)C1CCCC1	none (no result: MITF TRPM1 inh, EBV LMP1 NFkB, Shn3 inh set2)
COc1ccc(S(=O)(=O)Nc2ccc3c(c2)C(=O)N([C@H](C)CO)C[C@@H](C)[C@H](CN(C)C(=O)Nc2ccc(C(F)(F)F)cc2)OCCCC[C@@H](C)O3)cc1	PAX8 reporter 62 (no result: MITF TRPM1 inh, EBV LMP1 NFkB, Shn3 inh set2)
Cc1ccccc1OCc1nnc(SCc2cc(=O)[nH]c3ccccc23)n1-c1ccccc1	PAX8 reporter 71
COc1ccc(/C=C/C(=O)Nc2ccccc2C(F)(F)F)cc1OC	none
Cc1ccc(NC(=O)c2ccc(CN3CCN(C)CC3)cc2)cc1Nc1nccc(-c2cccnc2)n1	EBV LMP1 NFkB 77
COc1ccccc1C(=O)Nc1ccc2c(c1)OC[C@@H](C)N(C(C)=O)C[C@@H](C)[C@@H](OC)CN(C)C2=O	none (no result: MITF TRPM1 inh, EBV LMP1 NFkB, Shn3 inh set2)
CCCN1C/C(=C/c2cccc([N+](=O)[O-])c2)C(=O)/C(=C/c2cccc([N+](=O)[O-])c2)C1	MITF TRPM1 inh 100.2, EBV LMP1 NFkB 88.0 (no result: EWS-Fli inh, PAX8 reporter)
COCC#Cc1cnc2c(c1)C(=O)N([C@H](C)CO)C[C@H](C)[C@@H](CN(C)C)O2	none (no result: MITF TRPM1 inh, PAX8 reporter, EBV LMP1 NFkB, Shn3 inh set2)
Cc1cccc(S(=O)(=O)N[C@H]2CC[C@H](CCNC(=O)CCN3CCCCC3)O[C@@H]2CO)c1	none (no result: MITF TRPM1 inh, EBV LMP1 NFkB, Shn3 inh set2)
Cc1cccc(C(=S)N2CCOCC2)n1	none
COc1cc2ncnc(N[C@H](C)c3ccccc3)c2cc1OC	Shn3 inh set2 89.5 (no result: EWS-Fli inh, PAX8 reporter)
COc1cc(C2CC(=O)Oc3cc4c(cc32)OCO4)cc(OC)c1OC (configuration not stated)	none
C#CCN(C[C@@H]1[C@@H](OC(=O)NCc2ccco2)[C@@H](OC(=O)NCc2ccco2)Cn2c(=O)ccc(=O)n21)S(=O)(=O)c1ccc(C)cc1	LGR2 inh inconclusive, PAX8 reporter 73.0 (no result: MITF TRPM1 inh)
O=C(Nc1nc2ccc(F)cc2s1)C1=COCCO1	EWS-Fli inh 68.7, LGR2 inh 62.8, EBV LMP1 NFkB 51.4
COCCOC(=O)c1c(C)oc2ccc(O)c(CN3CCC(C)CC3)c12 (tested in a mixture with another compound)	Shn3 inh set2 93 (no result: PAX8 reporter)
O=C(N/N=C/c1ccco1)c1cc([N+](=O)[O-])cc([N+](=O)[O-])c1	EWS-Fli inh 82
C#CCN(C[C@@H]1[C@@H](OC(=O)NCC2CCCCC2)[C@@H](OC(=O)NCC2CCCCC2)Cn2c(=O)ccc(=O)n21)S(=O)(=O)c1ccc(C)cc1	LGR2 inh 72.1, PAX8 reporter 115.9, EBV LMP1 NFkB 90.0, Shn3 inh set2 99.0 (no result: MITF TRPM1 inh)
CO[C@H]1CN(C)C(=O)c2ccc(NS(=O)(=O)CC(F)(F)F)cc2OC[C@@H](C)N(CC2CCCCC2)C[C@H]1C	none (no result: MITF TRPM1 inh, EBV LMP1 NFkB, Shn3 inh set2)
C[C@H](CO)N1C[C@H](C)[C@@H](CN(C)S(=O)(=O)c2ccc(Cl)cc2)OCCCC[C@H](C)Oc2ccc(NC(=O)C3CCCCC3)cc2C1=O	none (no result: MITF TRPM1 inh, EBV LMP1 NFkB, Shn3 inh set2)
CC(C)(C)NC(=O)C[C@H]1C[C@H](C(=O)N2CCCCC2)[C@@]2(CCc3ccccc3)c3[nH]c4ccc(Cl)cc4c3CCN2C1=O	none

Assay outcomes deposited in PubChem BioAssay by Broad Institute.
